Several values for one entry are separate records, joined by “and”; a condition that tells them apart may be missing. Equal values may be shown once. Where a name gives a salt, the structure may show the parent alone.
Legend:
Experiment in all cases: cell viability relative to vehicle control; higher = less cytotoxic
Details in all cases: 10 µM
K562 = tested on: K562
In short: (§1)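 Four leukaemia lines, as CRISPR-edited mutant clones and isogenic wild-type clones, were tested against Selleck bioactive, kinase and epigenetic probe libraries after removal of identity-inconsistent compounds. Cells were exposed to a single 10 µM dose for 48 h, and CellTiter-Glo luminescence was then read. Viability was calculated relative to the on-plate vehicle control.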

MARIMO = tested on: MARIMO
In short: as §1

MOLM14 = tested on: MOLM14
In short: as §1

OCI-AML2 = tested on: OCI-AML2
In short: as §1

SMILES	cell viability (K562; SRSF2 genotype: SRSF2 P95H/wt)	cell viability (K562; SRSF2 genotype: SRSF2 wt/wt)	cell viability (MARIMO; SRSF2 genotype: SRSF2 P95H/wt)	cell viability (MARIMO; SRSF2 genotype: SRSF2 wt/wt)	cell viability (MOLM14; SRSF2 genotype: SRSF2 P95H/wt)	cell viability (MOLM14; SRSF2 genotype: SRSF2 wt/wt)	cell viability (OCI-AML2; SRSF2 genotype: P95H/wt)	cell viability (OCI-AML2; SRSF2 genotype: wt/wt)
CC(C)CN(CC(=O)N1CCN(CC(OCc2ccc3ccccc3c2)c2ccc(Cl)cc2Cl)CC1)CC(C)C (stereo not given)	73.4% and 83%	79.2%	54.3%	43.2%	56.2%	71%	36%	41.8%
NC(=O)c1ccc(I)c([N+](=O)[O-])c1 [Iniparib (BSI-201)]	101% and 102%	113%	97.6%	81.1%	98.6%	100%	127%	114%
COC1=C(OC)C(=O)C(CCCCCCCCCCO)=C(C)C1=O [Idebenone]	78.7% and 86.7%	86.9%	85.6%	89.6%	88%	88.7%	68.8%	75.2%
COc1ccc(-c2cc(=O)c3c(OC)c(OC)c(OC)c(OC)c3o2)cc1OC [Nobiletin (Hexamethoxyflavone)]	94.6% and 90.6%	92.6%	79.1%	82.1%	83.3%	81.3%	74.5%	81.5%
O=C(Nc1ccc(-c2ccnc(Nc3ccc(N4CCOCC4)cc3)n2)cc1)C1CCCN1 (stereo not given)	89.5% and 97.2%	89.5%	72.2%	73.5%	35.5%	22.4%	43.1%	39.2%
COc1ccc2cc(CCC(C)=O)ccc2c1 [Nabumetone]	105% and 96.8%	93.8%	97.1%	95.3%	104%	104%	92.4%	92.4%
Nc1ccccc1NC(=O)c1ccc(CNc2nccc(-c3cccnc3)n2)cc1 [Mocetinostat (MGCD0103)]	4.12% and 14.8%	10.5%	7.4%	9.28%	0.6%	0.42%	0.44%	3.29%
CNc1cccc(CCOc2ccc3c(c2)CN(CC(F)(F)F)C(=O)[C@H](CC(=O)O)C3)n1	101%	91.5%	96.1%	102%	97.7%	98.6%	100%	106%
CCOC(=O)Nc1ccc(NCc2ccc(F)cc2)nc1N [Flupirtine maleate]	101% and 104%	104%	91.5%	105%	101%	103%	100%	110%
O=C(O)c1cc(=O)[nH]c(=O)[nH]1 [Orotic acid (6-Carboxyuracil)]	104% and 95.1%	96.6%	91.1%	101%	95.3%	95.2%	95.2%	96.5%
COc1cc2ncnc(Oc3cccc(NC(=O)Nc4cc(C(C)(C)C(F)(F)F)on4)c3)c2cc1OC	23.5% and 40.4%	24.8%	79.4%	85%	33.8%	23.7%	60.3%	61.5%
O=C(O)/C=C/c1ccc(O)cc1 [p-Coumaric Acid]	101% and 108%	110%	108%	110%	107%	107%	109%	103%
OC[C@H]1O[C@@H](O[C@@H]2OC=C[C@H]3[C@H](O)[C@@H]4O[C@]4(CO)[C@@H]23)[C@H](O)[C@@H](O)[C@@H]1O [Catalpol]	106% and 108%	104%	103%	115%	99.9%	105%	96.7%	106%
OCC(O)C(O)C(O)C(O)CO (stereo not given) [Dulcitol]	102% and 104%	99.7%	105%	107%	99.9%	106%	105%	103%
Cn1nc(C(C)(C)C)cc1C(=O)N[C@@H](Cc1cccc(Cl)c1)C(=O)NCC#N [Cathepsin Inhibitor 1]	93.5% and 89.9%	83.2%	93.1%	100%	92.4%	98.4%	97.8%	95.9%
COc1ccc(-c2ccc3cc(C(=O)O)ccc3c2)cc1C12CC3CC(CC(C3)C1)C2 [Adapalene]	93.7% and 97.8%	88.2%	45.3%	26.6%	56.9%	23.9%	31.2%	38.6%
CC(C(=O)O)c1cccc(Oc2ccccc2)c1 (stereo not given) [Fenoprofen calcium hydrate]	95.1% and 104%	99.4%	103%	101%	95.1%	102%	106%	103%
COc1cc2nccc(Oc3ccc(NC(=O)C4(C(=O)Nc5ccc(F)cc5)CC4)cc3)c2cc1OC	9.94% and 12.3%	20.6%	69.1%	66.8%	5.29%	5.9%	19.2%	28%
Cc1ncc([N+](=O)[O-])n1CC(C)O (stereo not given) [Secnidazole (Flagentyl)]	100% and 109%	106%	100%	105%	104%	108%	114%	93.1%
C[C@@H]1O[C@@H](O[C@H]2[C@H](Oc3cc(O)c(C(=O)CCc4ccc(O)cc4)c(O)c3)O[C@H](CO)[C@@H](O)[C@@H]2O)[C@H](O)[C@H](O)[C@H]1O [Naringin Dihydrochalcone (Naringin DC)]	99.7% and 107%	94.5%	102%	105%	98.4%	104%	96.8%	111%

SMILES	cell viability (K562; SRSF2 genotype: SRSF2 P95H/wt)	cell viability (K562; SRSF2 genotype: SRSF2 wt/wt)	cell viability (MARIMO; SRSF2 genotype: SRSF2 P95H/wt)	cell viability (MARIMO; SRSF2 genotype: SRSF2 wt/wt)	cell viability (MOLM14; SRSF2 genotype: SRSF2 P95H/wt)	cell viability (MOLM14; SRSF2 genotype: SRSF2 wt/wt)	cell viability (OCI-AML2; SRSF2 genotype: P95H/wt)	cell viability (OCI-AML2; SRSF2 genotype: wt/wt)
Cn1cc(CNCC2CCN(c3ncc(C(=O)NO)cn3)CC2)c2ccccc21	1.34% and 13.5%	3%	7.96%	11.5%	0.72%	0.54%	1.8%	2.84%
CCCCCC(=O)O[C@]1(C(C)=O)CC[C@H]2[C@@H]3CCC4=CC(=O)CC[C@]4(C)[C@H]3CC[C@@]21C [Hydroxyprogesterone caproate]	40.1% and 34.4%	39.2%	29.2%	24.9%	38.5%	21%	28.8%	23.7%
CCN(CC)C(=O)/C(C#N)=C/c1cc(O)c(O)c([N+](=O)[O-])c1 [Entacapone]	101% and 105%	107%	101%	102%	102%	102%	114%	97.4%
NC(=O)c1cnc2[nH]ccc2c1N[C@@H]1[C@@H]2CC3C[C@H]1C[C@@](O)(C3)C2	89.4% and 109%	98.6%	70.9%	71.5%	13.2%	9.06%	15.3%	19.3%
NC(=O)c1noc([C@H](CCCC2CCCCC2)CC(=O)NO)n1	92.1% and 88.7%	83.8%	61.7%	68.3%	76.3%	80.6%	15.1%	40.7%
O=C(Nc1ccc2c(O)cc(S(=O)(=O)O)cc2c1)Nc1ccc2c(O)cc(S(=O)(=O)O)cc2c1 [AMI-1, free acid]	105% and 92.6%	109%	100%	110%	103%	108%	109%	112%
COc1ccc(C(=O)O)c(O)c1 [4-Methoxysalicylic acid]	104% and 95.4%	107%	98.6%	99.3%	98.1%	106%	101%	106%
Cc1ccc(Nc2cc(N[C@@H]3CCCC[C@@H]3N)nnc2C(N)=O)nc1C	80.8% and 84.1%	80.7%	76.2%	79%	18.6%	18%	15.1%	25.2%
Cc1nnc(SCC2=C(C(=O)O)N3C(=O)[C@@H](NC(=O)Cn4cc(Cl)c(=O)c(Cl)c4)[C@H]3SC2)s1 [Cefazedone]	102% and 107%	108%	106%	111%	106%	106%	121%	102%
NC1CC1c1ccc(-c2cccc(O)c2)cc1 (stereo not given)	96.2% and 104%	97.1%	88.3%	106%	99.4%	99.1%	87%	92%
C[C@@H](c1ccc2nccn2c1)n1nnc2ncc(-c3cnn(C)c3)nc21 [Savolitinib(AZD6094, HMPL-504)]	94.1% and 97.5%	104%	94.3%	91%	96.6%	97.2%	90.3%	96.5%
Nc1ccc(O)cc1 [4-Aminophenol]	63.2% and 50.9%	83.5%	45.6%	50%	12.1%	23.2%	3.01%	12%
C[C@@H]([C@H](C)O)[C@H](N)C(=O)O [(4S)-4-Hydroxy-L-isoleucine]	105% and 96.3%	102%	100%	102%	111%	102%	108%	104%
CCOC(=O)C1=C(C)NC(C)=C(C(=O)OC)C1c1cccc([N+](=O)[O-])c1 (stereo not given) [Nitrendipine]	101% and 104%	100%	97.3%	99.9%	97.7%	103%	122%	111%
Cc1cc(O)c2c(c1)C(=O)c1cc(O)cc(O)c1C2=O [Emodin]	85.5% and 86.8%	90.4%	90.9%	100%	109%	107%	89.1%	83.7%
CCCC(C)NC(=O)c1ccc(Cl)c(Cl)c1 (stereo not given)	101% and 97.6%	105%	90.5%	96.2%	112%	103%	96%	96.8%
NC(=O)c1cccc(N)c1 [INO-1001 (3-Aminobenzamide)]	96.6% and 95.7%	94.7%	99.5%	97.8%	100%	96.6%	94.7%	98.8%
COc1cc(OC)c2c(=O)[nH]c(-c3cc(C)c(OCCO)c(C)c3)nc2c1	81.8% and 87.1%	87.5%	80.1%	71.1%	77.8%	81.3%	79%	86%
O=C1C(=O)c2ccccc2C(O)=C1C1CCC(c2ccc(Cl)cc2)CC1 (stereo not given) [Atovaquone (Atavaquone)]	87.9% and 81.8%	79.7%	87.9%	95.8%	84.7%	88.7%	84.8%	90.1%
COc1ccc(-c2cc3c(C)nc(N)nc3n([C@H]3CC[C@H](OCCO)CC3)c2=O)cn1	40.2% and 40.4%	39.5%	32.4%	27.5%	22.9%	23.3%	1.55%	8.86%

Source: the supplement of paper PMC10981050
